Test results from PubChem BioAssay AID1347418 (Sanford-Burnham Center for Chemical Genomics, 2020).
The campaign covered roughly 1,300 compounds. About 750 (58%) were called active. The list shows a part of the results.

Molecular target: Sulfhydryl oxidase 1 (Homo sapiens) (UniProt O00391)
Experiment: QSOX1 enzyme inhibitors, primary screen, biochemical, ROS-Glo H2O2 luminescence, HTS (AID 1347418)
Details: recombinant QSOX1, ROS-Glo H2O2 luminescence; at 12.5 µM; hits give high values; active = any value above zero

Sequence of Sulfhydryl oxidase 1 (Homo sapiens) (O00391 whole entry, looked up): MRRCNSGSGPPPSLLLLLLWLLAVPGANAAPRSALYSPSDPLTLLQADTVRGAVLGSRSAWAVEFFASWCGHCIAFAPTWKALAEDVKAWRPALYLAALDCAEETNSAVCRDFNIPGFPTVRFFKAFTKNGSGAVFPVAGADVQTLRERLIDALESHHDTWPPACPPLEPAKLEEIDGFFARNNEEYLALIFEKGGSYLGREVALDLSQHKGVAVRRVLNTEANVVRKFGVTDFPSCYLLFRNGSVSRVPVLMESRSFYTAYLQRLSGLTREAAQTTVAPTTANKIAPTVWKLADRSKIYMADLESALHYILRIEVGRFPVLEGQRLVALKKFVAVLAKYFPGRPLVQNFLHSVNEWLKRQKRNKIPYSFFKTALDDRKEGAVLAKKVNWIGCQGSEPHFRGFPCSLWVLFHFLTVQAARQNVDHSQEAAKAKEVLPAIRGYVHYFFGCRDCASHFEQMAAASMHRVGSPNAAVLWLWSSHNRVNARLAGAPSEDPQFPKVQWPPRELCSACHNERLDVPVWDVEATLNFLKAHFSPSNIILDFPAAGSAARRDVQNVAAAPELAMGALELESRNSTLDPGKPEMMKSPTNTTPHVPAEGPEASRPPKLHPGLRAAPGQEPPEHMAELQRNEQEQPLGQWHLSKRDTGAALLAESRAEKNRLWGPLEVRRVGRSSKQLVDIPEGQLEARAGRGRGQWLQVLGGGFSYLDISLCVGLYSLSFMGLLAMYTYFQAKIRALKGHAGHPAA

inhibition, inactive:
CN=C(N)NCCC[C@H](N)C(=O)O -2.7%, CN1CCN(CC(=O)N2c3ccccc3C(=O)Nc3cccnc32)CC1 -2.7%, C[C@H](NC(CCc1ccccc1)C(=O)O)C(=O)N1CCC[C@H]1C(=O)O (stereo partly drawn) -2.6%, CNCCC(Oc1ccccc1OC)c1ccccc1 (stereo not drawn) -2.5%, N=S(=O)([O-])Cc1noc2c1C=C[C+]=C2 -4.8%, CCCCC[C@H](CC(=O)NO)C(=O)N[C@H](C(=O)N1CCC[C@H]1CO)C(C)C -6.2%

inhibition, active:
CN1C2CCC1CC(OC(=O)c1c[nH]c3ccccc13)C2 (stereo not drawn) 2.4%, NC(=O)OCC(COC(N)=O)c1ccccc1 1.7%, COC1=C(OC)C(=O)c2ccccc2C1=O 6.2%, NC[C@H](O)c1ccc(O)c(O)c1 9.5%, COc1cc([C@@H]2c3cc4c(cc3[C@H](O)C3COC(=O)[C@@H]32)OCO4)cc(OC)c1OC (stereo partly drawn) 1.1%, CN1CCCC1CCOC(C)(c1ccccc1)c1ccc(Cl)cc1 (stereo not drawn) 0.6%, CCn1cc(C(=O)O)c(=O)c2cc3c(cc21)OCO3 2.6%, COc1cc(SC)ccc1C(=O)N1CCC(Cc2ccccc2)CC1 1.4%, O=C(O)C1CCCNC1 (stereo not drawn) 1%, CC(C(=O)O)c1ccc(CC2CCCC2=O)cc1 (stereo not drawn) 0.1%, Clc1ccc2c(c1)N=C(N1CCNCC1)c1ccccc1N2 23.2%, CC(C)COCC(CN(Cc1ccccc1)c1ccccc1)N1CCCC1 (stereo not drawn) 9.6%, CC(C)[C@@H]1CC[C@@H](C)C[C@@H]1P(=O)(c1ccccc1)c1ccccc1 2.9%, NCCc1ccc(O)c(O)c1 8.1%, CN(C)C(=O)/N=N/C(=O)N(C)C 8.2%, CC(=O)Oc1ccccc1C(=O)O 0.3%, O=c1[nH]c(=S)[nH]c(-c2ccccc2)c1Cc1c(O)ccc2ccccc12 9%, CC(C)(C)NCC(O)c1ccc(O)c(CO)c1 (stereo not drawn) 5.3%, CCOC(=O)c1ncn2c1CN(C)C(=O)c1cc(F)ccc1-2 0.3%, COC(=O)[C@H](NC(=O)c1cc(-c2ccccc2)nc2ccccc12)c1ccccc1 4.9%, O=C1NC(c2cccc([N+](=O)[O-])c2)=CCN1c1ccccc1O 3.1%, C[C@]12CCC(=O)C=C1CC[C@@H]1[C@@H]2CC[C@@]2(C)[C@H]1CC[C@]2(O)C(=O)CO 1.9%
